Source: PMC5540273 (PLoS ONE, 2017)

What was measured:
Conditions in all cases: concentration: 1 μM, replicates: in singlicate; n = 1
BRSK2 = system: BRSK2
BTK = system: BTK
BUB1 = system: BUB1
CAMK1B = system: CAMK1B
CAMK1D = system: CAMK1D
CAMK1G = system: CAMK1G
CAMK1 = system: CAMK1
CAMK2A = system: CAMK2A
CAMK2B = system: CAMK2B
CAMK2D = system: CAMK2D
CAMK2G = system: CAMK2G
CAMK4 = system: CAMK4
CAMKK1 = system: CAMKK1
CAMKK2 = system: CAMKK2
CASK = system: CASK
CDC2L1 = system: T1, CDC2L1
T1 construct: gene CDK11B

CDC2L2 = system: CDC2L2
CDC2L5 = system: T2, CDC2L5
T2 construct: gene CDK13

CDK11 = system: T3, CDK11
T3 construct: gene CDK19

CDK2 = system: CDK2
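Also: KINOMEscan kinase panel screen.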

SMILES	%Inh (BRSK2)	%Inh (BTK)	%Inh (BUB1)	%Inh (CAMK1B)	%Inh (CAMK1D)	%Inh (CAMK1G)	%Inh (CAMK1)	%Inh (CAMK2A)	%Inh (CAMK2B)	%Inh (CAMK2D)	%Inh (CAMK2G)	%Inh (CAMK4)	%Inh (CAMKK1)	%Inh (CAMKK2)	%Inh (CASK)	%Inh (CDC2L1)	%Inh (CDC2L2)	%Inh (CDC2L5)	%Inh (CDK11)	%Inh (CDK2)
Nc1nccc2scc(-c3ccc4c(c3)CCN4C(=O)Cc3ccccc3)c12 [GSK2576924]	0%	0%	0%	33%	10%	0%	9%	10%	2%	4%	0%	3%	0%	7%	15%	8%	16%	0%	57%	0%
Nc1nc(N)c2nc(-c3ccccc3)[nH]c2n1 [SKF-12778]	0%	0%	23%	18%	0%	0%	0%	0%	0%	0%	4%	0%	6%	0%	0%	0%	0%	5%	0%	0%
COc1ccc(-c2coc3ccc(-c4nnc(SCc5cccc(C#N)c5)o4)cc23)cc1	10%	0%	0%	6%	23%	8%	26%	0%	0%	7%	0%	0%	0%	0%	8%	0%	10%	0%	0%	6%
Cc1ccccc1COc1cc(-n2cnc3cc(Cl)ccc32)sc1C(N)=O [GW813349]	2%	18%	0%	0%	5%	0%	0%	0%	0%	0%	0%	0%	0%	0%	17%	0%	0%	0%	23%	0%
Cc1cccc(-c2nc(Nc3ccc4c(cnn4C)c3)c3ccccc3n2)n1 [GW876731]	2%	0%	34%	0%	0%	0%	10%	0%	8%	2%	0%	0%	2%	0%	0%	0%	6%	0%	10%	6%
O=C(Nc1n[nH]c2nc(-c3ccccc3)c(Br)cc12)C1CC1 [SB-708998]	32%	0%	11%	26%	4%	0%	4%	0%	0%	4%	4%	0%	0%	0%	0%	0%	0%	0%	0%	0%
OCCCNc1nccc(-c2c(-c3cccc(C(F)(F)F)c3)nn3cc(C(F)(F)F)ccc23)n1 [GW630813]	0%	0%	42%	0%	14%	1%	11%	0%	0%	22%	17%	0%	5%	12%	2%	0%	9%	0%	2%	25%
CCn1c(-c2ccoc2)nc2cnccc21 [SB-733887]	0%	0%	59%	0%	8%	0%	2%	0%	0%	0%	6%	0%	4%	4%	3%	0%	6%	0%	0%	4%
COc1ccc(-c2cc3c(C)nc(N)nc3n([C@H]3CC[C@H](OCCO)CC3)c2=O)cn1	0%	0%	0%	7%	0%	0%	0%	0%	0%	0%	0%	5%	5%	0%	0%	11%	0%	0%	34%	0%
COc1cc2nccc(Nc3cccc(Oc4ccccc4)c3)c2cc1OC.Cl [GW284543]	1%	24%	38%	28%	0%	0%	2%	0%	0%	6%	19%	0%	8%	19%	1%	0%	11%	0%	0%	0%
Cn1c(=O)c(F)c(Nc2ccc(I)cc2F)c2c(=O)n(OC[C@H](O)CO)cnc21	15%	0%	0%	0%	8%	0%	0%	4%	12%	9%	34%	22%	24%	33%	0%	14%	15%	13%	0%	0%
COc1cccc(C2=C(N(C)c3ccccc3)C(=O)NC2=O)c1 [SB-334865]	0%	0%	53%	8%	12%	0%	4%	0%	0%	17%	9%	0%	0%	0%	30%	43%	27%	0%	0%	3%
Cc1nnc(-c2ccc3ncn(-c4ccc(S(C)=O)cc4)c3c2)o1 (centres unmarked)	0%	0%	0%	13%	0%	2%	11%	0%	0%	4%	0%	0%	0%	0%	0%	0%	10%	0%	0%	0%
Nc1ncnc2c1ncn2-c1ccc(Cl)cc1 [AH2635]	9%	0%	25%	3%	4%	0%	5%	0%	0%	0%	13%	0%	0%	10%	0%	0%	28%	0%	0%	0%
CN(C)c1cc(-c2ccc3c(N)n[nH]c3c2)nc(N)n1 [GSK2219329]	0%	0%	24%	0%	9%	0%	4%	0%	0%	0%	19%	0%	0%	9%	0%	0%	22%	0%	0%	10%
COc1cccc(C2=C(Nc3cccc(C(=O)O)c3)C(=O)NC2=O)c1 [SB-390770]	17%	0%	8%	30%	0%	33%	3%	22%	33%	0%	14%	0%	1%	14%	13%	0%	0%	0%	0%	15%
Cc1c(Cn2c(C)nn3c(=O)cc(N4CCO[C@H](C)C4)nc23)cccc1C(F)(F)F [GSK2373690]	0%	0%	0%	0%	7%	0%	7%	0%	0%	0%	18%	0%	0%	10%	14%	0%	8%	0%	14%	0%
Cc1nn2c(=O)cc(N3CCOCC3)nc2n1Cc1cccc(Cl)c1Cl [GSK2342769]	0%	0%	12%	28%	8%	8%	9%	0%	0%	1%	10%	25%	2%	9%	0%	0%	6%	0%	16%	0%
COc1ccc(CNC(=O)NC2CCN(c3ccnc(Nc4ccc(F)cc4)n3)C2)cc1 (centres unmarked) [GSK1379706]	3%	18%	50%	0%	4%	8%	5%	0%	0%	18%	38%	0%	17%	26%	19%	2%	0%	0%	22%	3%

SMILES	%Inh (BRSK2)	%Inh (BTK)	%Inh (BUB1)	%Inh (CAMK1B)	%Inh (CAMK1D)	%Inh (CAMK1G)	%Inh (CAMK1)	%Inh (CAMK2A)	%Inh (CAMK2B)	%Inh (CAMK2D)	%Inh (CAMK2G)	%Inh (CAMK4)	%Inh (CAMKK1)	%Inh (CAMKK2)	%Inh (CASK)	%Inh (CDC2L1)	%Inh (CDC2L2)	%Inh (CDC2L5)	%Inh (CDK11)	%Inh (CDK2)
CC(C)(C)c1ccc(C(=O)Nc2cn3cc(-c4ccccc4)ccc3n2)cc1	0%	0%	0%	6%	0%	0%	0%	0%	0%	0%	0%	14%	0%	0%	1%	0%	11%	0%	0%	0%
O=C(NCc1cccs1)c1cc(C(=O)c2c(Cl)cccc2Cl)c[nH]1 [GW823670]	0%	0%	0%	0%	0%	0%	0%	0%	0%	0%	0%	15%	0%	0%	5%	0%	0%	0%	14%	0%
COc1cc(Nc2nccc(N3CCC(NC(=O)C4COc5ccccc5O4)C3)n2)cc(OC)c1OC (centres unmarked) [GSK1379761]	0%	53%	53%	25%	8%	8%	21%	8%	0%	9%	26%	0%	20%	14%	0%	0%	4%	0%	7%	0%
CCCNC(=O)Nc1ccc(Oc2ncnc3ccn(C)c23)cc1	8%	0%	0%	0%	0%	19%	13%	0%	1%	11%	15%	0%	5%	9%	13%	0%	0%	6%	3%	7%
Cc1cccc(-c2cc(-c3c[nH]nc3-c3ccccn3)ccn2)c1 [GW679395]	0%	0%	28%	5%	10%	0%	7%	0%	0%	5%	21%	0%	9%	7%	24%	0%	0%	0%	9%	0%
COC(=O)c1c(-c2ccccc2)c2cc(Br)ccc2c(=O)n1Cc1ccc(S(C)(=O)=O)cc1	0%	47%	15%	0%	26%	21%	42%	21%	6%	18%	21%	0%	10%	30%	0%	11%	0%	14%	24%	6%
Nc1ncnc2c1ncn2-c1cccc(F)c1 [SKF-97560]	5%	22%	39%	0%	0%	0%	0%	0%	3%	0%	0%	0%	0%	0%	47%	1%	15%	23%	0%	0%
COc1ccc(-c2cc3c(C)nc(N)nc3n([C@H]3CC[C@H](O)CC3)c2=O)cn1	0%	0%	0%	0%	0%	0%	0%	0%	0%	0%	0%	0%	0%	0%	0%	0%	0%	0%	0%	0%
Nc1n[nH]c2ncc(-c3ccccc3)cc12 [SB-517081]	0%	0%	34%	58%	40%	17%	18%	0%	0%	11%	11%	0%	0%	0%	24%	0%	5%	0%	0%	0%
Fc1cccc(CSc2nnc(-c3ccc4c(c3)CCO4)o2)c1	0%	33%	25%	0%	0%	2%	6%	16%	24%	0%	20%	0%	9%	6%	0%	0%	0%	17%	0%	8%
CCC(=O)c1c(-c2ccccc2)c2cc(Cl)ccc2c(=O)n1Cc1cc(S(C)(=O)=O)n(CC(F)F)n1	0%	0%	4%	0%	0%	1%	0%	2%	0%	0%	0%	0%	0%	6%	5%	1%	2%	24%	0%	0%
COc1cc(Nc2nccc(N3CCC(NC(=O)C(C)c4ccc(Cl)cc4)C3)n2)cc(OC)c1OC (centres unmarked) [GSK1379757]	0%	0%	48%	0%	9%	0%	22%	0%	0%	0%	21%	0%	0%	1%	0%	0%	13%	0%	3%	0%
CCC(=O)c1c(-c2ccccc2)c2cc(Cl)ccc2c(=O)n1Cc1ccc(C(=O)O)cc1	0%	0%	0%	0%	0%	0%	0%	0%	0%	0%	0%	0%	0%	0%	0%	0%	0%	0%	0%	0%
COc1cc2ncn(-c3cc(OCc4ccc(S(C)(=O)=O)cc4)c(C(N)=O)s3)c2cc1OC [GW869979]	0%	0%	28%	0%	0%	0%	0%	3%	6%	0%	0%	0%	0%	0%	37%	0%	14%	31%	0%	0%
Nc1n[nH]c2nnc(-c3ccccc3)c(-c3ccccc3)c12 [GW554060]	0%	2%	60%	5%	0%	4%	3%	0%	0%	0%	17%	0%	13%	11%	71%	0%	0%	0%	0%	0%
CCC(=O)c1c(-c2ccccc2)c2cc(Cl)ccc2c(=O)n1Cc1cc(S(C)(=O)=O)n(CCC(C)(C)O)n1	0%	23%	14%	0%	0%	33%	7%	15%	0%	24%	18%	19%	18%	28%	0%	9%	13%	23%	14%	0%
O=C(NCCNc1ccnc(Nc2ccc(F)cc2)n1)Nc1ccc2c(c1)OCO2 [GSK1379882]	0%	0%	18%	0%	9%	0%	20%	0%	0%	4%	21%	0%	10%	15%	18%	9%	20%	0%	10%	0%
CCC(=O)c1c(-c2ccccc2)c2cc(Cl)ccc2c(=O)n1Cc1cc(C(=O)NC2CC2)n(C)n1	0%	15%	6%	0%	12%	0%	20%	0%	0%	0%	6%	0%	2%	15%	0%	4%	0%	0%	3%	0%
